86 compounds from PubChem BioAssay AID463173 (ICCB-Longwood Screening Facility, Harvard Medical School, 2010) can be followed below.

Screen size: about 52,000 compounds; about 4,300 (8.3%) were called active. The sample holds actives, similar compounds and a random draw of the others, so the mix is not that of the screen. No stated cut-off is given here; in the data, active means survival mostly below about 52% (no sharp cut-off); inactive means mostly above about 56%.

This assay concerns DeltatarO mutant. Put plainly: S. aureus survival, RN4220 and DeltatarO strains – OD600, teichoic acid synthesis inhibitors, primary screen (AID 463173). As to conditions: S. aureus RN4220 wild type/DeltatarO growth, OD600, 18 h, hits give low values, screened at 18.75 µg/mL (by protocol).
In the case of `CCS(=O)(=O)c1ccccc1C(=O)N1CCN(c2nc3ccccc3s2)CC1`, the survival was 55% (inactive).

In the case of `COc1cc(NC(=O)N2CCC(CN3CCc4ccccc4C3)CC2)cc(OC)c1`, the survival is 70% (inactive).

As for `COc1ccc(NS(=O)(=O)c2ccc3[nH]c4c(c3c2)CCCCCC4)cc1`, the survival was -2% (active).

With `C=CCSc1nc2sc3c(c2c(=O)n1CC=C)CCCC3`, the survival is 98% (inactive).

Turning to `Cc1cc2oc(C(=O)Nc3ccc(S(=O)(=O)N4CCCCCC4)cc3)cc(=O)c2cc1C`, the survival was 42% (active).

Consider `CCOc1cc2sc(N3CCC(C(=O)Nc4ccccc4Cl)CC3)nc2cc1Br`, for which the survival is 77% (inactive).

With `Cc1cc(C)c(NC(=O)Cc2csc(C)n2)c(Cl)c1`, the survival was 48% (inactive).

For `CCOC(=O)c1ccccc1NC(=O)CSc1ccc(-c2sc(-c3ccccc3)nc2C)nn1`, the survival is 34% (inactive).

For `O=S(=O)(NCC(c1ccco1)S(=O)(=O)c1cccs1)c1ccc(F)c(C(F)(F)F)c1` (stereo unspecified), the survival is 37% (active).

Take `COc1cccc(N2CCN(C(=O)C3CCCN(S(=O)(=O)c4ccc(Br)s4)C3)CC2)c1` (stereo unspecified): the survival was 76% (inactive).

For `COc1ccc(C)c2sc(NC(=O)c3ccc(S(=O)(=O)N4CCCCC4)cc3)nc12`, the survival was 92% (inactive).

Consider `Cc1ccc(N2CC(NC(=O)c3ccccc3C(F)(F)F)CC2=O)cc1C` (stereo unspecified), for which the survival is 55% (inactive).

In the case of `Cc1cc2c(cc1S(=O)(=O)N(C)CC(=O)Nc1cccc(C#N)c1)OCC(=O)N2`, the survival was -2% (active).

With `Cc1cccc(-c2noc(CN(C(=O)COc3ccc(Br)cc3C)C(C)C)n2)c1`, the survival was 45% (active).

As for `CCN(CC)S(=O)(=O)c1ccc(C(=O)NCCSc2c(-c3ccc(F)cc3)[nH]c3ccccc23)cc1`, the survival is 69% (inactive).

`CCC1CCCCN1C(=O)Cn1c(=O)n(CC2CCC(C(=O)NC)CC2)c(=O)c2sccc21` (stereo unspecified): the survival was 102% (inactive).

On to `O=C(O)COc1ccccc1C1Nc2ccccc2-c2nnc(SCc3ccc(Cl)cc3)nc2O1` (stereo unspecified), for which the survival is 66% (inactive).

On to `CCc1nn(CC(=O)NCc2ccccc2)c(=O)c2cccn12`, for which the survival was 69% (inactive).

`COc1ccc(C(=O)Nc2ccc3nc(N4CCCCC4)cc(C)c3c2)c(OC)c1`: the survival was 44% (active).

As for `CCCCN(C)c1nnc(NC(=O)Nc2cccc(C(C)=O)c2)s1`, the survival was 93% (inactive).

Regarding `O=c1[nH]c(SCc2ccccc2)nc2c1CCCC2`, the survival was 57% (inactive).

For `O=C(c1ccc(Br)cc1)N1CCN(CCc2ccncc2)CC1`, the survival was 78% (inactive).

In the case of `CNC(=O)c1c(NC(=O)c2cc(=O)c3ccccc3o2)sc2c1CCC2`, the survival was 94% (inactive).

Turning to `Cc1ccc(C)c(NS(=O)(=O)c2ccc3oc(=O)c4ncn(C)c4c3c2)c1`, the survival was 82% (inactive).

With `CCOC(=O)c1cc(-c2ccc(OC)cc2)n(CCC(=O)NC2CCCCC2)c1C`, the survival was 115% (inactive).

Turning to `CCc1ccc(-c2cc(C)no2)cc1S(=O)(=O)Nc1ccc(Cl)cn1`, the survival is 17% (active).

Take `COc1ccc(-c2noc(-c3ccc(N4CCCC4)c([N+](=O)[O-])c3)n2)cc1`: the survival is 108% (inactive).

For the compound `O=C(NCc1ccc(F)cc1)c1cnc(N2CCOCC2)c2ccccc12`, the survival is 95% (inactive).

With `CCCCOc1ccc(CSCCN=C(N)N)cc1`, the survival was 1% (active).

`CCCc1ccc(OCC(=O)Nc2sc3c(c2C(=O)OCC)CCC(C(C)(C)C)C3)cc1` (stereo unspecified): the survival is 125% (inactive).

Regarding `COc1cccc(C2=NS(=O)(=O)N(C)C(C(=O)Nc3cccc(O)c3)=C2)c1`, the survival was 70% (inactive).

For the compound `COCCCN(Cc1ccco1)C(=O)c1cc2c(s1)-c1ccccc1OC2`, the survival is -3% (active).

With `CC(=O)N1c2ccc(S(=O)(=O)NCC3CCC(C(=O)NCCC(C)C)CC3)cc2CC1C` (stereo unspecified), the survival is 102% (inactive).

As to `COC(=O)c1cc2sccc2n1Cc1nc(-c2cccc(Cl)c2)oc1C`, the survival was 83% (inactive).

`CCOc1ccc(CCNC(=O)c2cc3c(=O)n(CC)c4ccccc4c3s2)cc1OCC`: the survival was 60% (inactive).

Turning to `N#Cc1ccc(C(=O)Nc2ccc(Cl)c(-c3nc4cc(Cl)ccc4o3)c2)c(F)c1`, the survival was 28% (active).

As to `Cc1oc2cc3oc(=O)c(CCC(=O)NCCc4ccccc4F)c(C)c3cc2c1C`, the survival is 94% (inactive).

For `COc1ccc(Cl)cc1NC(=O)c1ccc(CN2C(=O)CCn3nc(C)cc32)cc1`, the survival was 66% (inactive).

As for `CCOc1cccc(C2Oc3nc(SC)nnc3-c3ccccc3N2C(C)=O)c1OC` (stereo unspecified), the survival was 59% (inactive).

For `CC(=O)c1cccc(NC(=O)c2cc(-c3ccc(Cl)s3)nc3ccccc23)c1`, the survival is 77% (inactive).

With `Cc1ccc2nc(-c3c[nH]c4ccccc34)c(Nc3ccccc3)n2c1`, the survival is 78% (inactive).

As for `Cc1cc(S(=O)(=O)Nc2cc3c(cc2N2CCOCC2)n(C)c(=O)c(=O)n3C)ccc1F`, the survival is 72% (inactive).

Consider `CCN(CC)CCNc1nc2c(c(=O)n(C)c(=O)n2C)n1CCc1ccccc1`, for which the survival is 103% (inactive).

`COc1cc(NC(=O)CCn2cnc3ccccc3c2=O)cc(OC)c1`: the survival was 122% (inactive).

Consider `CCOC(=O)c1cc(-c2ccccc2)n(CCC(=O)Nc2ccc(Cl)c(C(F)(F)F)c2)c1C`, for which the survival was 102% (inactive).

Regarding `O=S(=O)(N1CCCCC1)N1CCN(c2ccc(F)cc2)CC1`, the survival is 65% (active).

Take `COc1ccccc1Cc1nc2ccccc2nc1SCC(=O)NCc1ccccc1Cl`: the survival was 135% (inactive).

`CC(=O)Nc1ccc(S(=O)(=O)Nc2cccc(-c3ccc(N4CCCCCC4)nn3)c2)cc1`: the survival is 83% (inactive).

On to `Cc1ccc(S(=O)(=O)NCC2CCC(C(=O)NCCc3ccccc3)CC2)cc1` (stereo unspecified), for which the survival is 81% (inactive).

Take `Cc1cccc(CCn2c(=O)c3ccccc3n(Cc3ccccc3C)c2=O)c1`: the survival was 72% (inactive).

Consider `Cc1nn(C(=O)c2ccc(Cl)cc2)c(C)c1Sc1ccc(Cl)cc1`, for which the survival was 51% (active).

In the case of `COc1ccc2nc(NC(=O)c3cc(=O)c4cc(C)c(C)cc4o3)sc2c1`, the survival is 58% (inactive).

Turning to `COc1cc(NC(=O)N(Cc2ccco2)C2CCN(C(C)=O)CC2)cc(OC)c1OC`, the survival is 134% (inactive).

For `CC1CCN(C(=O)Cn2c(=O)n(CCCCCC(=O)NCc3ccccc3Cl)c(=O)c3sccc32)CC1`, the survival was 69% (inactive).

Take `CCC(C)c1ccc(OCC(=O)Nc2ccc(-c3nc4ncccc4o3)cc2)cc1` (stereo unspecified): the survival was 44% (inactive).

In the case of `CCN(CC)S(=O)(=O)c1ccc2nc(NC(=O)c3ccccc3OC)sc2c1`, the survival was 89% (inactive).

As to `CCCCc1nn2c(=O)cc(COC(=O)c3cccc(Cl)c3)nc2s1`, the survival is 67% (inactive).

Take `O=C(Cn1cnc2nc3c(cc2c1=O)CCCC3)Nc1ccc(F)cc1Cl`: the survival is 88% (inactive).

Take `Cc1nn(C(=O)c2ccc(Br)cc2)c(C)c1S(=O)(=O)N1CCOCC1`: the survival was 79% (inactive).

With `Cc1cccc(C)c1Nc1c(-c2ccc(Cl)s2)nc2ncccn12`, the survival was 103% (inactive).

For the compound `CCOCCc1nn2c(=O)cc(COC(=O)COc3ccccc3Cl)nc2s1`, the survival is 88% (inactive).

With `CCCNC(=O)CCSc1nc(-c2ccc3c(c2)OCO3)cc(C(F)(F)F)n1`, the survival is 68% (inactive).

Take `O=C(Nc1cccc(Br)c1)c1cc(-c2ccc3c(c2)OCCO3)on1`: the survival was 47% (inactive).

Consider `COc1ccc(CCNC(=O)CCS(=O)(=O)c2cc3c(cc2Cl)NC(=O)CO3)cc1OC`, for which the survival was 90% (inactive).

Turning to `COCC(=O)NC1CCN(Cc2nnnn2Cc2ccc3c(c2)OCO3)CC1`, the survival was 87% (inactive).

For the compound `CCOC(=O)C1=C(CN(CC)Cc2ccccc2)NC(=O)NC1c1ccc(OC)cc1` (stereo unspecified), the survival was 65% (inactive).

In the case of `CCOC(=O)CSc1nc2sc3c(c2c(=O)n1-c1ccc(OC)cc1)CC(C(C)C)OC3` (stereo unspecified), the survival was 73% (inactive).

Regarding `Cc1nnc(N(C)C(=O)Cc2ccc3c(c2)OCO3)s1`, the survival is 73% (inactive).

On to `CCOC(=O)c1cc2occc2n1CCc1ccccc1`, for which the survival was 101% (inactive).

Consider `O=C(Nc1cc(-c2nc3ccccc3o2)ccc1Cl)c1cc([N+](=O)[O-])ccc1N1CCOCC1`, for which the survival is 57% (inactive).

As for `COc1ccc(NC(=O)c2c(C)oc3ccc(O)c(CN4CCCC(C)C4)c23)cc1` (stereo unspecified), the survival is 87% (inactive).

Take `COc1cccc(NC(=O)C2CCCN(S(=O)(=O)c3c(C)nn(C)c3C)C2)c1` (stereo unspecified): the survival is 87% (inactive).

Consider `COC(=O)c1ccc(Cl)cc1NC(=O)NC(C)c1c(-n2cccc2)sc(C)c1C` (stereo unspecified), for which the survival was 19% (active).

As for `O=C(NC1CCCC1)c1ccc2c(=O)n(Cc3ccccc3)c(SCc3ccccc3)nc2c1`, the survival is 92% (inactive).

With `COc1cc(Cl)c(C)cc1NC(=O)c1cnc(N2CCOCC2)c2ccccc12`, the survival was 71% (inactive).

Consider `CNC(=O)C1CCC(Cn2c(=O)c3sccc3n(CC(=O)Nc3cc(C)cc(C)c3)c2=O)CC1` (stereo unspecified), for which the survival was 70% (inactive).

For `CC(C)Oc1ccc(CNC(=O)Cn2c(=O)oc3ccccc32)cc1`, the survival was 77% (inactive).

For the compound `Cc1c(NC(=O)c2nc3ccccc3nc2N2CCCCC2)cccc1[N+](=O)[O-]`, the survival is 100% (inactive).

With `Cc1ccc(C(=O)Nc2nc3n(n2)C(c2ccc(F)cc2)C=C(c2ccccc2)N3)cc1` (stereo unspecified), the survival was 43% (active).

For the compound `COc1ccc(NC(=O)c2c(NC(=O)c3ccc(Br)cc3)sc3c2CCCC3)cc1`, the survival was 169% (inactive).

Regarding `COC(=O)c1ccc(NS(=O)(=O)c2ccc3[nH]c4c(c3c2)CCCCC4)cc1`, the survival is 91% (inactive).

As to `CCOc1ccc(NC(=O)c2oc3ccccc3c2NC(=O)c2c(F)cccc2F)cc1`, the survival is 91% (inactive).

As for `CC(=O)Nc1ccc(NC(=O)c2cc(-c3ccc4c(c3)OCCO4)on2)cc1`, the survival was 118% (inactive).

Take `CCc1ccc(N2CC(c3nc4ccccc4n3Cc3ccccc3C)CC2=O)cc1` (stereo unspecified): the survival was 52% (active).

For `Cc1cc(C)cc(NC(=O)CCc2c(C)nc3c4cccnc4nn3c2C)c1`, the survival is 99% (inactive).

On to `Cc1ccccc1NC(=O)c1c(NC(=O)c2ccncc2)sc2c1CCC(C(C)(C)C)C2` (stereo unspecified), for which the survival is 110% (inactive).
